The values below come from PubChem BioAssay (NCI).

The panel holds about 83,000 compounds, 20% with a hit somewhere; the sample as a whole holds those more often.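 Single-concentration screen, 48 h exposure, 96-well plates. Endpoint: percent growth. Below 10 = active.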 Unmarked numbers belong to inactive results. Calls of active or inactive are those of the source.

The assay deals with NCI-H226 lung. In words: NCI-60 one-dose screen, 48 h (100 = growth as untreated, 0 = no growth, -100 = all killed). Particulars: 10 µM unless noted.
For `COc1cc(NCc2ccccc2O)c2ncccc2c1`, the growth was 104%.
`Cc1ccc(C2=C/C(=C/c3ccc(Br)cc3)C(=O)N2CCc2ccc(S(N)(=O)=O)cc2)cc1`: the growth was 97%.
On to `Nc1nc(Nc2ccccc2)c2ncn(Cc3ccc4c(c3)OCO4)c2n1`, for which the growth was 75.1%.
As to `O=C(CCCSc1nc(-c2ccccc2)cc(-c2ccccc2)n1)NO`, the growth is -6.97% (active).
For `FC(F)(F)c1ccc2c(c1)Sc1ccccc1N2`, the growth was 94%.
As to `O=C1NC(=O)C(Cc2ccccc2)(Cc2ccccc2)N1`, the growth was 90.4%.
Turning to `C=C(C)[C@@H]1CC[C@]2(C(=O)N3CCN(C)CC3)CC[C@]3(C)[C@H](CC[C@@H]4[C@@]5(C)C/C(=C/c6ccncc6)[C@H](O)C(C)(C)[C@@H]5CC[C@]43C)[C@@H]12`, the growth was -51% [100 µM] (active).
As for `C[C@@H](NC(=O)[C@@H](CC(=O)N1CCC(N2CCCCC2)CC1)N1C(=O)[C@@H](N2C(=O)OC[C@@H]2c2ccccc2)[C@H]1/C=C/c1cccc(Cl)c1)c1ccccc1`, the growth is 89.8%.
Consider `N#C/C(=C(/O)CCCO)c1nc2ccccc2c(=O)[nH]1`, for which the growth was 93.7%.
In the case of `Cn1cc(-c2nnc(-c3cn(C)c4ncc(Br)cc34)s2)c2cc(Br)ccc21`, the growth was 91.8%.
As for `CC1(C)CC[C@]2(C(=O)OC(=O)[C@]34CCC(C)(C)C[C@@H]3C3=CC[C@@H]5[C@@]6(C)CCC(=O)C(C)(C)[C@@H]6CC[C@@]5(C)[C@]3(C)CC4)CC[C@]3(C)C(=CC[C@@H]4[C@@]5(C)CCC(=O)C(C)(C)[C@@H]5CC[C@]43C)[C@H]2C1`, the figure is 68.1% [100 µM]; as for `Cn1cc(-c2noc(-c3cn(C)c4ncc(Br)cc34)n2)c2cc(Cl)ccc21`, 88%; as for `CCc1cccc(Cl)c1`, 99.2%.
As for `c1cc2ccc3cc2cc1CNCCN1CCNCc2ccc4ccc(cc4c2)CNCCN(CCNC3)CCNCc2ccc3ccc(cc3c2)CNCC1`, the figure is 6.46% (active); as for `COc1ccc(-c2cc(-c3ccccc3)nc(NCCNc3ccnc4cc(Cl)ccc34)n2)cc1`, -37.9% (active); as for `O=C(N/N=C\c1cc(Cl)ccc1O)N/N=C/c1cc(Cl)ccc1O`, 73%.
Then `O=C1Nc2ccccc2/C1=C/C(=O)c1ccc(N2CCCCC2)cc1`, with 86.7%; and `O=c1c2c3c(sc2n2cnnc2n1Cc1ccccc1)CCCC3`, with 85%; and `Cn1c(=O)c(C#N)c(-c2ccco2)n2c(S(=O)(=O)Cc3ccccc3)nnc12`, with 122%.
In the case of `CCCCCn1sc(=O)n(Cc2ccc(CNC(=O)OCc3ccc4cccc(O)c4n3)cc2)c1=O`, the growth was 21.9%.
On to `O=C(N/N=C/c1ccc([N+](=O)[O-])cc1)c1ccc(Br)o1`, for which the growth was 100%.
As for `C=C(C)[C@@H]1CC[C@]2(COCCC#N)CC[C@]3(C)[C@H](CC[C@@H]4[C@@](C)(CCCNCCC#N)[C@H](C(=C)C)CC[C@]43C)[C@@H]12`, the figure is 42.6% [100 µM].
For `C=C(C)[C@@H]1CC[C@]2(C(=O)OC)CC[C@]3(C)[C@H](CC[C@@H]4[C@@]5(C)CC/C(=N\OCCC(=NCCC#N)NOCCC#N)C(C)(C)[C@@H]5CC[C@]43C)[C@@H]12`, the growth is 2.42% [100 µM] (active).
